Values joined by “and” are separate entries in the source; they are usually repeats but may differ in a detail not shown here. Equal entries are not always repeated. The source holds several records for some structures; these can differ, active in one and inactive in another. Active and inactive are the calls of the source. Rule for the calls: active = hit-call score of the fitted dose curve at least 0.9, where 1 is the maximum; inactive = score below 0.9.

Read-out in this assay: Transforming growth factor beta 1 (TGFb1), TGFB1 (gene 7040)
Kind of assay: BSK_BE3C_TGFb1: BioMAP Diversity Plus: BE3C Assay for Transforming growth factor beta 1 (TGFb1) Biomarker Activity (AID 2283036). Particulars: primary human bronchial epithelial cells; actives raise or lower the signal. The method in brief:
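Primary human bronchial epithelial cells dosed with chemical; TGF-b1 measured by ELISA 24 h after dosing. Bidirectional curve fitting against DMSO negative control; SRB total-protein staining in parallel cultures gauged cytotoxicity.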
Turning to `O=C(O)C(F)(F)C(F)(F)C(F)(F)C(F)(F)C(F)(F)C(F)(F)C(F)(F)F`, the result was inactive. Still for that read-out and setting: the same measure for `COP(=O)(OC)OC=C(Cl)Cl`: “inactive”. The AC50 is the midpoint of the concentration-response curve, whichever way the signal moves. Regarding `COP(=S)(OC)Oc1ccc([N+](=O)[O-])cc1`, the AC50 is 9070 nM (active).

`O=C(NC(=O)c1c(F)cccc1F)Nc1ccc(OC(F)(F)C(F)OC(F)(F)F)c(Cl)c1` (configuration not stated): the AC50 was 235 nM (active). Consider `CCc1ccc(C(=O)NN(C(=O)c2cc(C)cc(C)c2)C(C)(C)C)cc1`, for which the outcome was inactive.

On to `COC(=O)c1ccccc1S(=O)(=O)NC(=O)N(C)c1nc(C)nc(OC)n1`, for which the concentration at half-maximal activity (AC50) was 148 nM (active).

For the molecule `COC(=O)c1ccccc1CS(=O)(=O)NC(=O)Nc1nc(OC)cc(OC)n1`, the outcome was inactive. Take `O=C(O)CCCOc1ccc(Cl)cc1Cl`: the outcome was inactive. The same measure, in the same setting: the same measure for `O=[N+]([O-])/N=C1\NCCN1Cc1ccc(Cl)nc1`: “inactive”; for `Cc1[nH]c(=O)n(C(C)(C)C)c(=O)c1Cl`: “inactive”; for `CC(C)(C)C(O)C(Oc1ccc(Cl)cc1)n1cncn1` (configuration not stated): “inactive”. For `CCOCN(C(=O)CCl)c1c(C)cccc1CC`, the outcome was inactive.

Turning to `[2H]C1([2H])[n+]2ccccc2-c2cccc[n+]2C1([2H])[2H]`, the result was inactive. `CCOc1nc(NC)nc(NC(=O)NS(=O)(=O)c2ccccc2C(=O)OC)n1`: the result was inactive. The same measure, in the same setting: the same measure for `Cc1cc(C)nc(NC(=O)NS(=O)(=O)c2ccccc2C(=O)OC2COC2)n1`: “inactive”.

As for `COc1nn(CSP(=S)(OC)OC)c(=O)s1`, the outcome was inactive. With `Oc1ccc(Cl)cc1Cc1ccccc1`, the half-maximal activity concentration (AC50) is 33.9 µM (active) [middle of 7 runs]. On to `CCOC1Oc2ccc(OS(C)(=O)=O)cc2C1(C)C` (configuration not stated), for which the result was inactive. `ClC1C(Cl)C(Cl)C(Cl)C(Cl)C1Cl` (configuration not stated): the result was inactive.

For `N#CN`, the AC50 was 638 nM (active). As to `CC1(c2ccc(Oc3ccccc3)cc2)OC(=O)N(Nc2ccccc2)C1=O` (configuration not stated), the outcome was inactive.

As to `CCCN(CCC)c1c([N+](=O)[O-])cc(C(F)(F)F)cc1[N+](=O)[O-]`, the result was inactive. Still for that read-out and setting: the same measure for `COc1cc(OC)nc(NC(=O)NS(=O)(=O)c2cc(NC=O)ccc2C(=O)N(C)C)n1`: “inactive”.

In the case of `O=S(=O)(O)C(F)(F)C(F)(F)C(F)(F)C(F)(F)C(F)(F)C(F)(F)C(F)(F)C(F)(F)F`, the half-maximal activity concentration (AC50) is 28.6 µM (active) and 12.1 µM (active) and 19.2 µM (active); the outcome was inactive.

As to `N#Cc1c(Cl)c(Cl)c(Cl)c(C#N)c1Cl`, the AC50 is 3940 nM (active). In the case of `O=[N+]([O-])c1c(Cl)c(Cl)c(Cl)c(Cl)c1Cl`, the outcome was inactive.
